Test results published in paper PMC11006913.

How the values were obtained:
Test in all cases: PBM; 200 nM protein, PBS
Settings in all cases: dsDNA, one strand shown
[1] = molecular target: HESX1 (Homo sapiens, UniProt Q9UBX0 95-180, R165K)
[2] = molecular target: HESX1 (Homo sapiens, UniProt Q9UBX0 95-180)
[3] = molecular target: HESX1 (Homo sapiens, UniProt Q9UBX0 95-180, R109Q)
[4] = molecular target: HESX1 (Homo sapiens, UniProt Q9UBX0 95-180, P111T)
[5] = molecular target: HESX1 (Homo sapiens, UniProt Q9UBX0 95-180, F115L)
[6] = molecular target: ALX4 (Homo sapiens, UniProt Q9H161 200-286)
[7] = molecular target: ALX4 (Homo sapiens, UniProt Q9H161 200-286, Q225E)
[8] = molecular target: PRRX1 (Homo sapiens, UniProt P54821 80-166, F113S)
[9] = molecular target: MSX2 (Homo sapiens, UniProt P35548 130-214, R199I)
[10] = molecular target: ALX1 (Homo sapiens, UniProt Q15699 118-204, L144V)
[11] = molecular target: ALX1 (Homo sapiens, UniProt Q15699 118-204, L144R)
[12] = molecular target: PROP1 (Homo sapiens, UniProt O75360 56-141)
[13] = molecular target: PROP1 (Homo sapiens, UniProt O75360 56-141, R99H)
[14] = molecular target: PROP1 (Homo sapiens, UniProt O75360 56-141, F88S)
[15] = molecular target: MSX2 (Homo sapiens, UniProt P35548 130-214, F161Y)
[16] = molecular target: ALX1 (Homo sapiens, UniProt Q15699 118-204)
[17] = molecular target: PRRX1 (Homo sapiens, UniProt P54821 80-166)
Chain of PRRX1 (Homo sapiens, UniProt P54821 80-166) (P54821 80-166): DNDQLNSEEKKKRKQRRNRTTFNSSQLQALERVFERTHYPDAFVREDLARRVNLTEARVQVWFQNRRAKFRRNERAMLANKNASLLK

Chain of HESX1 (Homo sapiens, UniProt Q9UBX0 95-180, P111T) (Q9UBX0 95-180 P111T): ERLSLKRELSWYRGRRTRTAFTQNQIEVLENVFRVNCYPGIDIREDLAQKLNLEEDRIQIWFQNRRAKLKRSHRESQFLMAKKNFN
Chain of HESX1 (Homo sapiens, UniProt Q9UBX0 95-180, R109Q) (Q9UBX0 95-180 R109Q): as the sequence (Q9UBX0 95-180 P111T) above, with R15Q, T17P counted along it
Chain of HESX1 (Homo sapiens, UniProt Q9UBX0 95-180) (Q9UBX0 95-180): as the sequence (Q9UBX0 95-180 P111T) above, with T17P counted along it
Chain of ALX4 (Homo sapiens, UniProt Q9H161 200-286, Q225E) (Q9H161 200-286 Q225E): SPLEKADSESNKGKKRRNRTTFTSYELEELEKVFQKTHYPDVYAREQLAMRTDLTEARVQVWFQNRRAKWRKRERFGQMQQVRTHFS
Chain of HESX1 (Homo sapiens, UniProt Q9UBX0 95-180, F115L) (Q9UBX0 95-180 F115L): as the sequence (Q9UBX0 95-180 P111T) above, with T17P, F21L counted along it
Chain of ALX4 (Homo sapiens, UniProt Q9H161 200-286) (Q9H161 200-286): as the sequence (Q9H161 200-286 Q225E) above, with E26Q counted along it
Chain of HESX1 (Homo sapiens, UniProt Q9UBX0 95-180, R165K) (Q9UBX0 95-180 R165K): as the sequence (Q9UBX0 95-180 P111T) above, with T17P, R71K counted along it
Chain of ALX1 (Homo sapiens, UniProt Q15699 118-204, L144V) (Q15699 118-204 L144V): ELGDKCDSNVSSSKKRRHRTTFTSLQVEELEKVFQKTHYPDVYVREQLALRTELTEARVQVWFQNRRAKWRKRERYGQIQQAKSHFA
Chain of PRRX1 (Homo sapiens, UniProt P54821 80-166, F113S) (P54821 80-166 F113S): as the sequence (P54821 80-166) above, with F34S counted along it
Chain of ALX1 (Homo sapiens, UniProt Q15699 118-204, L144R) (Q15699 118-204 L144R): as the sequence (Q15699 118-204 L144V) above, with V27R counted along it
Chain of ALX1 (Homo sapiens, UniProt Q15699 118-204) (Q15699 118-204): as the sequence (Q15699 118-204 L144V) above, with V27L counted along it
Chain of MSX2 (Homo sapiens, UniProt P35548 130-214, R199I) (P35548 130-214 R199I): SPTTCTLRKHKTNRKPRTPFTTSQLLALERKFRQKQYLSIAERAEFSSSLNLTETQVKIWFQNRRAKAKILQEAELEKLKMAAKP
Chain of PROP1 (Homo sapiens, UniProt O75360 56-141, F88S) (O75360 56-141 F88S): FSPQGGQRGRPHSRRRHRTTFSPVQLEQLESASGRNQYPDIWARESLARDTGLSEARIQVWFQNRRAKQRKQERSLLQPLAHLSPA
Chain of PROP1 (Homo sapiens, UniProt O75360 56-141, R99H) (O75360 56-141 R99H): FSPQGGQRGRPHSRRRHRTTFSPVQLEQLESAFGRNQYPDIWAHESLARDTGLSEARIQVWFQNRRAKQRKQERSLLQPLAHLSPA
Chain of MSX2 (Homo sapiens, UniProt P35548 130-214, F161Y) (P35548 130-214 F161Y): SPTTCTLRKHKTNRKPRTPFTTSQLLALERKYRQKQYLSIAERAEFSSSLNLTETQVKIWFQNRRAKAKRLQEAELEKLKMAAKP
Chain of PROP1 (Homo sapiens, UniProt O75360 56-141) (O75360 56-141): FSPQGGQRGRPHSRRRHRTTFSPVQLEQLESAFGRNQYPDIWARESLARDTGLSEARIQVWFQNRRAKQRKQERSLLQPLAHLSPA

CCGCCGAG was tested. Which binding signal [1] did it give?
The binding signal was 6.43 upbm affinity estimate (log intensity, higher = more binding, comparable within an allelic series).

And the binding signal [2]?
Its binding signal is 6.32 upbm affinity estimate (log intensity, higher = more binding, comparable within an allelic series).

What about the binding signal [3] of the same sequence?
The binding signal was 6.49 upbm affinity estimate (log intensity, higher = more binding, comparable within an allelic series).

And the binding signal [4]?
The binding signal was 6.43 upbm affinity estimate (log intensity, higher = more binding, comparable within an allelic series).

What about the binding signal [5] of the same sequence?
The binding signal was 6.38 upbm affinity estimate (log intensity, higher = more binding, comparable within an allelic series).

GAGTCGCC was tested. Which binding signal [1] did it give?
The binding signal was 6.49 upbm affinity estimate (log intensity, higher = more binding, comparable within an allelic series).

And the binding signal [6]?
Its binding signal is 8.18 upbm affinity estimate (log intensity, higher = more binding, comparable within an allelic series).

And the binding signal [7]?
Its binding signal is 8.37 upbm affinity estimate (log intensity, higher = more binding, comparable within an allelic series).

And the binding signal [2]?
Its binding signal is 6.48 upbm affinity estimate (log intensity, higher = more binding, comparable within an allelic series).

What about the binding signal [3] of the same sequence?
The binding signal was 6.47 upbm affinity estimate (log intensity, higher = more binding, comparable within an allelic series).

What about the binding signal [4] of the same sequence?
Its binding signal is 6.56 upbm affinity estimate (log intensity, higher = more binding, comparable within an allelic series).

What about the binding signal [5] of the same sequence?
The binding signal was 6.36 upbm affinity estimate (log intensity, higher = more binding, comparable within an allelic series).

Which binding signal [1] does the source give for AATTATCA here?
The binding signal was 11.4 upbm affinity estimate (log intensity, higher = more binding, comparable within an allelic series).

And the binding signal [8]?
The binding signal was 11.2 upbm affinity estimate (log intensity, higher = more binding, comparable within an allelic series).

And the binding signal [2]?
The binding signal was 11.5 upbm affinity estimate (log intensity, higher = more binding, comparable within an allelic series).

What about the binding signal [9] of the same sequence?
Its binding signal is 12.3 upbm affinity estimate (log intensity, higher = more binding, comparable within an allelic series).

And the binding signal [10]?
The binding signal was 11.3 upbm affinity estimate (log intensity, higher = more binding, comparable within an allelic series).

And the binding signal [11]?
Its binding signal is 11.1 upbm affinity estimate (log intensity, higher = more binding, comparable within an allelic series).

And the binding signal [12]?
Its binding signal is 11 upbm affinity estimate (log intensity, higher = more binding, comparable within an allelic series).

And the binding signal [3]?
The binding signal was 8.56 upbm affinity estimate (log intensity, higher = more binding, comparable within an allelic series).

What about the binding signal [13] of the same sequence?
The binding signal was 10.6 upbm affinity estimate (log intensity, higher = more binding, comparable within an allelic series).

And the binding signal [4]?
The binding signal was 10.1 upbm affinity estimate (log intensity, higher = more binding, comparable within an allelic series).

And the binding signal [14]?
The binding signal was 7.71 upbm affinity estimate (log intensity, higher = more binding, comparable within an allelic series).

And the binding signal [15]?
The binding signal was 13 upbm affinity estimate (log intensity, higher = more binding, comparable within an allelic series).

What about the binding signal [5] of the same sequence?
Its binding signal is 7.79 upbm affinity estimate (log intensity, higher = more binding, comparable within an allelic series).

And the binding signal [16]?
The binding signal was 12 upbm affinity estimate (log intensity, higher = more binding, comparable within an allelic series).

What about the binding signal [17] of the same sequence?
The binding signal was 13.3 upbm affinity estimate (log intensity, higher = more binding, comparable within an allelic series).

Which results are given for CTCTCCAG?
binding signal [1]: 6.3 upbm affinity estimate (log intensity, higher = more binding, comparable within an allelic series); binding signal [6]: 7.91 upbm affinity estimate (log intensity, higher = more binding, comparable within an allelic series); binding signal [7]: 7.91 upbm affinity estimate (log intensity, higher = more binding, comparable within an allelic series); binding signal [2]: 6.32 upbm affinity estimate (log intensity, higher = more binding, comparable within an allelic series); binding signal [3]: 6.51 upbm affinity estimate (log intensity, higher = more binding, comparable within an allelic series); binding signal [4]: 6.4 upbm affinity estimate (log intensity, higher = more binding, comparable within an allelic series); binding signal [5]: 6.42 upbm affinity estimate (log intensity, higher = more binding, comparable within an allelic series)

How did the binding signal [1] turn out when CACGGCTG was run?
The binding signal was 6.44 upbm affinity estimate (log intensity, higher = more binding, comparable within an allelic series).

And the binding signal [6]?
The binding signal was 7.95 upbm affinity estimate (log intensity, higher = more binding, comparable within an allelic series).

And the binding signal [7]?
Its binding signal is 7.97 upbm affinity estimate (log intensity, higher = more binding, comparable within an allelic series).

And the binding signal [2]?
Its binding signal is 6.33 upbm affinity estimate (log intensity, higher = more binding, comparable within an allelic series).

What about the binding signal [10] of the same sequence?
Its binding signal is 6.21 upbm affinity estimate (log intensity, higher = more binding, comparable within an allelic series).

What about the binding signal [11] of the same sequence?
Its binding signal is 6.3 upbm affinity estimate (log intensity, higher = more binding, comparable within an allelic series).

And the binding signal [3]?
Its binding signal is 6.53 upbm affinity estimate (log intensity, higher = more binding, comparable within an allelic series).

And the binding signal [4]?
The binding signal was 6.39 upbm affinity estimate (log intensity, higher = more binding, comparable within an allelic series).

What about the binding signal [5] of the same sequence?
The binding signal was 6.49 upbm affinity estimate (log intensity, higher = more binding, comparable within an allelic series).

What about the binding signal [16] of the same sequence?
The binding signal was 6.11 upbm affinity estimate (log intensity, higher = more binding, comparable within an allelic series).

For AGAGGACC, which binding signal [1] is on record?
Its binding signal is 6.6 upbm affinity estimate (log intensity, higher = more binding, comparable within an allelic series).

And the binding signal [2]?
The binding signal was 6.46 upbm affinity estimate (log intensity, higher = more binding, comparable within an allelic series).

What about the binding signal [3] of the same sequence?
The binding signal was 6.58 upbm affinity estimate (log intensity, higher = more binding, comparable within an allelic series).

And the binding signal [4]?
The binding signal was 6.41 upbm affinity estimate (log intensity, higher = more binding, comparable within an allelic series).

And the binding signal [5]?
Its binding signal is 6.55 upbm affinity estimate (log intensity, higher = more binding, comparable within an allelic series).

With ATGTTAAT as the sequence, how does the binding signal [1] read?
The binding signal was 8.98 upbm affinity estimate (log intensity, higher = more binding, comparable within an allelic series).

And the binding signal [2]?
Its binding signal is 9.41 upbm affinity estimate (log intensity, higher = more binding, comparable within an allelic series).

Which results are given for CGGCTAGC?
binding signal [1]: 6.5 upbm affinity estimate (log intensity, higher = more binding, comparable within an allelic series); binding signal [8]: 9.18 upbm affinity estimate (log intensity, higher = more binding, comparable within an allelic series); binding signal [2]: 6.49 upbm affinity estimate (log intensity, higher = more binding, comparable within an allelic series); binding signal [3]: 6.39 upbm affinity estimate (log intensity, higher = more binding, comparable within an allelic series); binding signal [4]: 6.54 upbm affinity estimate (log intensity, higher = more binding, comparable within an allelic series); binding signal [5]: 6.45 upbm affinity estimate (log intensity, higher = more binding, comparable within an allelic series); binding signal [17]: 9.46 upbm affinity estimate (log intensity, higher = more binding, comparable within an allelic series)

ACCAAATA was tested. Which binding signal [1] did it give?
The binding signal was 7.74 upbm affinity estimate (log intensity, higher = more binding, comparable within an allelic series).

What about the binding signal [2] of the same sequence?
Its binding signal is 7.83 upbm affinity estimate (log intensity, higher = more binding, comparable within an allelic series).

And the binding signal [4]?
Its binding signal is 7.46 upbm affinity estimate (log intensity, higher = more binding, comparable within an allelic series).

What does the source list for AGCTGCCT?
binding signal [1]: 6.48 upbm affinity estimate (log intensity, higher = more binding, comparable within an allelic series); binding signal [2]: 6.48 upbm affinity estimate (log intensity, higher = more binding, comparable within an allelic series); binding signal [3]: 6.53 upbm affinity estimate (log intensity, higher = more binding, comparable within an allelic series); binding signal [4]: 6.48 upbm affinity estimate (log intensity, higher = more binding, comparable within an allelic series); binding signal [5]: 6.43 upbm affinity estimate (log intensity, higher = more binding, comparable within an allelic series)
